# High-throughput results (PubChem BioAssay)
# ssDAF12 agonist: S. stercoralis DAF-12 nuclear receptor activators, primary screen, cell-based, luminescence, HEK293, GRIP1 co-expression, lit1-tk-luc | Nuclear hormone receptor DAF-12 (Strongyloides stercoralis) | HEK293 ssDAF-12/GRIP1 lit1-tk-luc reporter; % of 3 µM dafachronic acid response | activation, % at 6.8 µM | actives 1% (n = 370,000) | AID 652126, 2013;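 active means activation above the mean over all tested compounds plus 3 SD, cut at about 0.9% in these data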;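 further: 0% = DMSO-only wells and 100% = 3 µM delta7-dafachronic acid wells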
# hgDAF12 agonist: H. glycines DAF-12 receptor agonists, primary screen, cell-based, luminescence, HEK293, GAL4 fusion, UAS-luciferase | activation, % at 6.8 µM | actives 1.8% (n = 370,000) | Nuclear hormone receptor DAF-12 (Heterodera glycines), GAL4 fusion | HEK293 GAL4-hgDAF12 UAS-luciferase reporter, agonist luminescence; normalized to butyrate control;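 active means activation above a cutoff set at the mean of all screened compounds plus 3 SD, cut at about 10% in these data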;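 further: 0% = DMSO wells and 100% = sodium butyrate wells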
# hcDAF12 agonist: H. contortus DAF-12 nuclear receptor activators, primary screen, cell-based, luminescence, HEK293, lit1-tk-luc reporter; AID 652067, 2013; HEK293 hcDAF-12 lit1-tk-luc reporter; 0% DMSO, 100% Δ7-dafachronic acid; activation, % at 6.8 µM; actives 1.4% (n = 370,000);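 active means activation above the mean of all tested compounds plus 3 SD, cut at about 5.5% in these data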;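 further: 100% = response to 3 µM Δ7-dafachronic acid high control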
# DAX1 inh-1: DAX1 (NR0B1) inhibitors, primary screen, cell-based, HEK293, Gal4-DAX1, luciferase luminescence; Nuclear receptor subfamily 0 group B member 1 (Homo sapiens), P51843; HEK293 Gal4-DAX1 luciferase reporter; inhibition, % at 6.75 µM; actives 0.99% (n = 340,000); AID 504766, 2011;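 active means inhibition above the mean over all tested compounds plus 3 SD, cut at about 4.2% in these data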;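 further: 0% = DAX1-transfected cells with DMSO and 100% = empty-vector control cells with DMSO; inhibition shows as a rise in luminescence from relieved DAX1 repression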
# DAX1 inh-2: DAX1 (NR0B1) inhibitors on StAR promoter, primary screen, cell-based, luminescence, SF-1 (NR5A1), full-length DAX-1; actives 1.1% (n = 370,000); HEK293T StAR-luciferase reporter, SF-1/DAX-1 repression relief; inhibition, % at 6.8 µM;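 active means inhibition above the mean over all tested compounds plus 3 SD, cut at about 3.6% in these data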;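 further: 0% = DAX-1 cells with DMSO and 100% = cells lacking DAX-1 with DMSO; higher inhibition means more luminescence from relief of DAX-1 repression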
# DAX1 conf: DAX1 (NR0B1) inhibitors relieving SF-1 repression, confirmation, cell-based, luminescence, HEK293T, full-length DAX-1, SF-1 activated StAR promoter; shares compounds with DAX1 inh-2; inhibition, % at 6.8 µM; actives 87% (n = 2,400); AID 652134, 2013; HEK293T StAR-promoter luciferase reporter, SF-1/DAX-1 repression;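 active means inhibition above the average of every tested compound plus 3 SD, cut at about 3.8% in these data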;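 further: 0% = DAX-1 cells with DMSO and 100% = no DAX-1 control cells with DMSO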
# Target sequence (P51843 whole entry, looked up): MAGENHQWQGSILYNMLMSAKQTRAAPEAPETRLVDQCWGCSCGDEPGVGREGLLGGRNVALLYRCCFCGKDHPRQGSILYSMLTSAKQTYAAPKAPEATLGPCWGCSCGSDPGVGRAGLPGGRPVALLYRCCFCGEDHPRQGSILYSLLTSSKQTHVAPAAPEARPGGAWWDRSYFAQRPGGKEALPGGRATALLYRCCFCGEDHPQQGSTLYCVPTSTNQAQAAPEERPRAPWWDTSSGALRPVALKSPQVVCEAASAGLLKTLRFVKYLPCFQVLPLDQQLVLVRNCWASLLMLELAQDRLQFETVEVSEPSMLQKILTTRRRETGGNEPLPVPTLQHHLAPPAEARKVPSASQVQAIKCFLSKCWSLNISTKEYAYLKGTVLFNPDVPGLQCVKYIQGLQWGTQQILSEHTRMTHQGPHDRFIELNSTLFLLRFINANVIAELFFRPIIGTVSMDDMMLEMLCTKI
# SF1 AF2mut Luc: StAR reporter signal changes without DAX1, counter-screen for DAX1 inhibitor project, cell-based, luminescence, AF-2 mutant SF-1, transactivation; shares compounds with DAX1 inh-2; HEK293 StAR-luciferase, SF-1 AF2 mutant; inhibition, % at 6.8 µM; actives 78% (n = 2,400);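 active means inhibition above the mean of all tested compounds plus 3 SD, cut at about 3% in these data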;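 further: 0% = DAX-1 transfected cells with DMSO and 100% = cells without DAX-1 with DMSO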
# LXRb hcDAF ctr: LXR agonists, Gal4 luciferase reporter, confirmation, counter-screen for hcDAF-12 agonist project, cell-based, luminescence, HEK293, H. contortus campaign; HEK293 Gal4-LXR tk-luc reporter, 24 h; normalized: DMSO 0%, positive control 100%; 3,400 tested, under 10 active; AID 743027, 2013; activation, % at 6.8 µM; shares compounds with hcDAF12 agonist;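 active means mean percent activation of the reporter above a cutoff set as the average over tested compounds plus their standard deviation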
# hcDAF12 ag: H. contortus DAF-12 receptor agonists, confirmation, cell-based, luminescence, HEK293, lit1-tk-luc, triplicate; shares compounds with hcDAF12 agonist; HEK293 hcDAF-12 lit1-tk-luc reporter; % of Δ7-dafachronic acid response; activation, % at 6.8 µM; actives 61% (n = 3,400); AID 743032, 2013;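 active means mean activation across triplicate tests above the threshold derived from the earlier primary screen, cut at about 5.5% in these data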;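 further: 0% = DMSO only wells and 100% = 3 µM Δ7-dafachronic acid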
# Active calls of the source: *; · = not tested or not shown. Shown are actives, neighbours in structure and some others; about 4.1% of the full set was active somewhere.
SMILES,ssDAF12 agonist,hgDAF12 agonist,hcDAF12 agonist,DAX1 inh-1,DAX1 inh-2,DAX1 conf,SF1 AF2mut Luc,LXRb hcDAF ctr,hcDAF12 ag
Cc1cc(C)c2nc(NC(=O)c3ccco3)sc2c1,1.0*,10,6.6*,0,19*,13*,3,2,9.2*
CCOC(=O)C1CCCN(C(=O)CCc2nnc(-c3ccc(C(C)=O)s3)o2)C1 (configuration not stated),0,13*,6.8*,4,5.5*,5.8*,5.9*,1,6.1*
N#C/C(=C\c1ccco1)c1nc2ccccc2s1,2.5*,17*,15*,4,5.1*,14*,9.1*,2,11*
Cc1cccc(NC(=O)[C@@H]2CC(=O)O[C@@H]2c2ccccc2)c1C,-1,0,-1,·,-1,·,·,·,·
COc1cc(N/N=C/c2ccc(N(C)C)cc2)ncn1,1,12*,11*,-2,10*,12*,4.3*,2,8.4*
C#CCN1C(=O)[C@@](O)(c2cccn2C)c2cc(F)ccc21,0,4,1,·,0,·,·,·,·
O=C(/C=C\Nc1ccccn1)c1ccccc1,1,9,12*,-2,5.3*,10.0*,1,1,9.7*
c1ccc(-c2csc(Nc3ccc4c(c3)OCCO4)n2)cc1,3.1*,19*,15*,3,6.9*,20*,7.0*,2,16*
Cc1cc(=O)[nH]c(N/N=C/c2c(C)nn(-c3ccccc3)c2Cl)n1,-2,0,-3,-2,-2,·,·,·,·
COc1ccc(CNC(=O)C2CC(c3ccccc3[N+](=O)[O-])=NO2)cc1 (configuration not stated),-1,2,1,2,0,·,·,·,·
COc1ccccc1NC(=O)OC[C@@H]1CSCCS(=O)(=O)N1,0,2,2,·,0,·,·,·,·
Cc1ccc(-c2cc3nc(C)cc(C)n3n2)cc1,5.6*,21*,17*,1,4.5*,11*,6.2*,2,18*
Cc1cc(C)nc(Nc2nc(-c3ccccc3)cs2)n1,5.0*,18*,22*,-2,4.5*,20*,8.4*,3,37*
Cc1cc(NC(=O)CSc2nnnn2C2CCCC2)no1,-1,1,0,0,0,·,·,·,·
O=C(/C=C/Nc1cccc(O)c1)c1ccccc1,0,7,7.0*,-2,6.6*,13*,6.0*,2,13*
O=C(CSc1nnc(-c2ccco2)n1-c1ccc(Cl)cc1)Nc1ccc(S(=O)(=O)Nc2nccs2)cc1,-1,-1,0,·,1,·,·,·,·
O=C(c1ccncc1)N1CC[C@H]2[C@H](CCCN2Cc2cc(F)cc(F)c2)C1,-1,-2,0,·,-1,·,·,·,·
